Laboratory results reported in PubChem BioAssay (Tox21).
Inconclusive results are not listed. The source made the active and inactive calls. Unless noted, calls come from the whole dose curve; as a rule, active = well fitted curve in the direction sought with a large enough effect in the repeat runs; inconclusive = weak or mixed curves; inactive = no such curve, though single readings can be large; an effect the other way counts as inactive or inconclusive.

What was measured:
[1] = qHTS assay for small molecule agonists of the p53 signaling pathway (AID 651631; calls by dose curve; note: nearly all actives have a fitted effect of over 15% in size)
Summary of the method: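 Quantitative high-throughput format: 4,000 p53RE-bla HCT-116 cells/well, 5 h pre-incubation, 16 h compound exposure at 37 °C, 2 h room-temperature substrate step, fluorescence intensity measured.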

[2] = qHTS assay for small molecules that induce genotoxicity in human embryonic kidney cells expressing luciferase-tagged ATAD5 (AID 651632); note: nearly all actives have a fitted effect of over 15% in size; note: potency is the fitted concentration of half-maximal effect
Summary of the method: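 Reporter cells (HEK293T) express luciferase-tagged ATAD5, a protein that accumulates after DNA damage. Treat 16 hr at 37C/5% CO2, add Amplite, wait 30 min at RT, and read luminescence.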

[3] = qHTS assay for small molecules that induce genotoxicity in human embryonic kidney cells expressing luciferase-tagged ATAD5 - cell viability (AID 651634; calls by dose curve; note: nearly all actives have a fitted effect of over 25% in size)
Summary of the method: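 Seeding of 2,000 HEK293T ATAD5-luciferase cells per well preceded pin-tool compound transfer. Plates sat 15.5 hr at 37C under 5% CO2, then fluorescence was read after 30 min with CellTiter-Fluor.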

[4] = qHTS assay for small molecule disruptors of the mitochondrial membrane potential - cell viability (AID 720634; calls by dose curve;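 note: human HepG2 liver cancer cells; series mostly up to about 83 µM; nearly all actives have a fitted effect of over 20% in size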)
Summary of the method: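 Measuring cytotoxicity alongside mitochondrial potential, the screen quantified ATP by luminescence in HepG2 cells after 1 hr compound incubation and a 30 min room-temperature CellTiter-Glo step.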

[5] = qHTS assay for small molecule disruptors of the mitochondrial membrane potential (AID 720635); note: potency is the fitted concentration of half-maximal effect
Summary of the method: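 HepG2 cells exposed to compound 1 hr at 37C, then Mito-MPS dye 30 min. Ratio read of aggregate (540/590 nm) versus monomer (490/535 nm) fluorescence.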

[6] = qHTS assay to test for compound auto fluorescence at 590 nm (red) in HepG2 cells (AID 720674)
Summary of the method: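 Seeding: 2,000 HepG2 cells/well, MEM/10% FBS, overnight 37 C. Dosing: compound vs DMSO. Incubation: 1 hr, 37 C, 5% CO2. Read: fluorescence 540 ex/590 em, Rose Bengal sodium as red reference.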

[7] = qHTS assay to test for compound auto fluorescence at 535 nm (green) in HepG2 cells (AID 720675)
[8] = qHTS assay to test for compound auto fluorescence at 460 nm (blue) in HEK293 cells (AID 720678)
Summary of the method: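 After cell attachment (4-5 hr, 37C), compounds were pinned onto HEK293 monolayers in 10% dialyzed FBS medium. The blue channel (405/460 nm) was read following overnight culture. Equivalency was calculated against triamterene.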

[9] = qHTS assay to test for compound auto fluorescence at 590 nm (red) in HEK293 cells (AID 720679)
Summary of the method: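 Plates of HEK293 cells (10% dialyzed FBS) are treated with 23 nL compound or DMSO vehicle after a 4-5 hr attachment period, incubated overnight at 37C, and read for red fluorescence at 540/590nm.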

[10] = qHTS assay for small molecule agonists of the p53 signaling pathway - cell viability (AID 651633; calls by dose curve;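 note: p53RE-bla HCT reporter cells with a stable beta-lactamase p53 reporter; series mostly up to about 83 µM; nearly all actives have a fitted effect of over 30% in size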)
Summary of the method: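 p53RE-bla cells were treated with compound for 16 hours at 37 C. Cytotoxicity was then measured as CellTiter-Glo luminescence after 30 min at room temperature.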
% is set by controls: 0 for no effect and ±100 for the full control effect.

O=C1OC(=O)c2cc([N+](=O)[O-])ccc21
inactive: Potency [1] | Potency [2] | Potency [3] | Potency [4] | Potency [5] | outcome [6] | outcome [7] | Potency [8] | outcome [9]

CC(=O)CCc1ccc(O)cc1
inactive: Potency [1] | Potency [2] | Potency [10] | Potency [3] | outcome [6] | outcome [7] | outcome [9]

C#CC(O)CCCCC (stereo not given)
inactive: Potency [1] | Potency [2] | Potency [3] | Potency [4] | outcome [6] | outcome [7] | Potency [8] | outcome [9]

C=C(C)C(=O)OCCC(C)OC(=O)C(=C)C (stereo not given)
inactive: Potency [1] | Potency [2] | Potency [3] | Potency [4] | outcome [6] | outcome [7] | Potency [8]

Oc1ccc2c(c1)OC[C@@H](N1CCC(O)(c3ccc(F)cc3)CC1)[C@H]2O
active: Potency [2] 7.5 µM | Potency [5] 33.5 µM
inactive: Potency [1] | Potency [3] | outcome [6] | outcome [7] | Potency [8] | outcome [9]

CN(C)N=Nc1ccccc1
inactive: Potency [1] | Potency [2] | Potency [10] | Potency [4] | outcome [6] | outcome [7] | outcome [9]

CCCCCCC(=O)OCC
inactive: Potency [1] | Potency [2] | Potency [3] | Potency [4] | outcome [6] | outcome [7] | outcome [9]

NC(=O)Nc1nc2ccccc2[nH]1
inactive: Potency [1] | Potency [2] | Potency [3] | Potency [4] | outcome [6] | outcome [7] | Potency [8]

Cn1ccc2cc3c(cc21)CCN3C(=O)Nc1cccnc1
inactive: Potency [1] | Potency [3] | Potency [4] | outcome [6] | outcome [7] | Potency [8]
active: Potency [2] 11.9 µM

FC(F)(F)C(F)(F)C(F)(F)C(F)(F)C(F)(F)C(F)(F)C(F)(F)C(F)(F)C(F)(F)C(F)(F)F
inactive: activation [1] -5.47% [at 8.3 µM] | activation [2] 3.4% [at 8.08 µM] | activity, negative = cytotoxicity [3] 13.6% [at 8.08 µM] | activity change, negative = cytotoxicity [4] 3.63% [at 8.08 µM] | ratio activity, negative = MMP loss [5] 21.5% [at 8.08 µM] | fluorescence, relative to Rose Bengal [6] 0.158% [at 9.17 µM] | fluorescence, % of fluorescein control [7] -0.0906% [at 9.17 µM] | fluorescence, % of triamterene [8] -0.0034% [at 9.17 µM] | fluorescence, % of fluorescent control [9] -0.155% [at 9.17 µM]

COc1cc(C(=O)N2CCOCC2)cc(OC)c1OC
inactive: Potency [1] | Potency [2] | Potency [3] | Potency [4] | Potency [5] | outcome [6] | outcome [7] | Potency [8]

O=S(=O)(O)c1ccccc1O
inactive: Potency [1] | Potency [2] | Potency [3] | Potency [4] | Potency [5] | outcome [6] | outcome [7] | Potency [8] | outcome [9]

COc1cc(C)cc(O)c1
inactive: Potency [2] | Potency [10] | Potency [3] | Potency [4] | Potency [5] | outcome [6] | outcome [7]

CC(C)(C)OC(=O)N1C[C@@H](F)C[C@H]1C(=O)O
inactive: Potency [1] | Potency [2] | Potency [3] | Potency [4] | Potency [5] | outcome [6] | outcome [7] | Potency [8] | outcome [9]

c1ccc(SCCSc2ccccc2)cc1
inactive: Potency [1] | Potency [3] | Potency [4] | outcome [6] | outcome [7] | Potency [8] | outcome [9]

CC1CCN(CCCC(=O)c2ccc(F)cc2)CC1
inactive: Potency [2] | Potency [10] | Potency [3] | Potency [4] | Potency [5] | outcome [6] | outcome [7]

CCCOCC(C)OCC(C)O (stereo not given)
inactive: Potency [1] | Potency [3] | Potency [4] | outcome [6] | outcome [7] | Potency [8] | outcome [9]

NS(=O)(=O)c1cc(C2(O)NC(=O)c3ccccc32)ccc1Cl (stereo not given)
inactive: Potency [1] | Potency [2] | Potency [3] | Potency [4] | fluorescence, relative to Rose Bengal [6] -0.645% [at 18.6 µM] | fluorescence, % of fluorescein control [7] 7.3e-05% [at 18.6 µM] | fluorescence, % of fluorescent control [9] 0.0283% [at 18.6 µM]

CO
inactive: Potency [1] | Potency [3] | outcome [6] | outcome [7] | Potency [8]

Cc1cc(C)cc(OCC2CNC(=O)O2)c1 (stereo not given)
inactive: Potency [1] | Potency [2] | Potency [3] | Potency [4] | Potency [5] | outcome [6] | outcome [7] | Potency [8] | outcome [9]

C=C(C)C(=O)NCCC[N+](C)(C)C
inactive: Potency [1] | Potency [2] | Potency [3] | Potency [4] | Potency [5] | outcome [6] | outcome [7] | Potency [8] | outcome [9]

C=CCOc1nc(OCC=C)nc(OCC=C)n1
inactive: Potency [1] | Potency [2] | Potency [3] | Potency [4] | Potency [5] | outcome [6] | outcome [7] | Potency [8] | outcome [9]

Nc1ccn(C2CO[C@H](CO)O2)c(=O)n1 (stereo not given in full)
inactive: Potency [2] | Potency [10] | Potency [3] | Potency [4] | outcome [6] | outcome [7] | Potency [8] | outcome [9]

CSc1ccc(C=O)cc1
inactive: Potency [2] | Potency [10] | Potency [3] | Potency [4] | Potency [5] | outcome [6] | outcome [7] | Potency [8] | outcome [9]

CCN(CC)C(=O)c1ccc(O)c(OC)c1
inactive: Potency [2] | Potency [10] | Potency [3] | Potency [4] | Potency [5] | outcome [6] | outcome [7] | outcome [9]

CCCCOCC(C)OCC(C)O (stereo not given)
inactive: Potency [2] | Potency [10] | Potency [3] | Potency [4] | Potency [5] | outcome [6] | outcome [7] | outcome [9]

NC(=S)Nc1cccc2ccccc12
inactive: activation [2] 1.78% [at 8.08 µM] | activity change, negative = cytotoxicity [10] -14.4% [at 8.08 µM] | activity, negative = cytotoxicity [3] -8.88% [at 8.08 µM] | activity change, negative = cytotoxicity [4] 7.63% [at 8.08 µM] | ratio activity, negative = MMP loss [5] -26.9% [at 8.08 µM] | fluorescence, relative to Rose Bengal [6] -0.163% [at 3.72 µM] | fluorescence, % of fluorescein control [7] 0.0274% [at 3.72 µM] | fluorescence, % of fluorescent control [9] -0.0728% [at 3.72 µM]

CCN1CCN(c2cc3c(cc2F)c(=O)c(C(=O)O)cn3C2CC2)CC1
inactive: Potency [2] | Potency [10] | Potency [3] | Potency [4] | outcome [6] | outcome [7] | Potency [8] | outcome [9]

CC(C)CCOC(=O)CC(C)C
inactive: Potency [2] | Potency [10] | Potency [3] | Potency [4] | outcome [6] | outcome [7] | Potency [8]

C=C(C)[C@@H]1CCC2=CC(=O)C[C@@H](C)[C@]2(C)C1
inactive: Potency [2] | Potency [10] | Potency [3] | Potency [4] | outcome [6] | outcome [7] | Potency [8]

OC/C=C/c1ccccc1
inactive: Potency [2] | Potency [10] | Potency [3] | Potency [4] | outcome [6] | outcome [7] | Potency [8] | outcome [9]

O=C(O)c1cccc(C(=O)O)n1
inactive: Potency [2] | Potency [10] | Potency [3] | Potency [4] | Potency [5] | outcome [6] | outcome [7] | Potency [8] | outcome [9]

COc1nc(C)nc(N)n1
inactive: Potency [2] | Potency [10] | Potency [3] | Potency [4] | outcome [6] | outcome [7] | Potency [8] | outcome [9]

CC(C)(C)C(=O)/C=C/c1ccc(Cl)cc1
inactive: Potency [2] | Potency [10] | Potency [3] | Potency [4] | outcome [6] | outcome [7] | Potency [8] | outcome [9]

CCOC(=O)Cn1c(=O)sc2cccc(Cl)c21
inactive: Potency [2] | Potency [10] | Potency [3] | Potency [4] | outcome [6] | outcome [7] | Potency [8] | outcome [9]

CCCCC=O
inactive: Potency [2] | Potency [10] | Potency [3] | Potency [4] | Potency [5] | outcome [6] | outcome [7] | outcome [9]

OC[C@H]1O[C@@H]2O[C@H]3[C@H](O)[C@@H](O)[C@@H](O[C@H]4[C@H](O)[C@@H](O)[C@@H](O[C@H]5[C@H](O)[C@@H](O)[C@@H](O[C@H]6[C@H](O)[C@@H](O)[C@@H](O[C@H]7[C@H](O)[C@@H](O)[C@@H](O[C@H]8[C@H](O)[C@@H](O)[C@@H](O[C@H]9[C@H](O)[C@@H](O)[C@@H](O[C@H]1[C@H](O)[C@H]2O)O[C@@H]9CO)O[C@@H]8CO)O[C@@H]7CO)O[C@@H]6CO)O[C@@H]5CO)O[C@@H]4CO)O[C@@H]3CO
inactive: Potency [2] | Potency [10] | Potency [3] | Potency [4] | outcome [6] | outcome [7] | Potency [8]

NC(N)=NS(=O)(=O)c1ccc(N)cc1
inactive: Potency [2] | Potency [10] | Potency [3] | Potency [4] | Potency [5] | fluorescence, relative to Rose Bengal [6] -0.133% [at 18.6 µM] | fluorescence, % of fluorescein control [7] 0.0157% [at 18.6 µM] | fluorescence, % of triamterene [8] 0.195% [at 18.6 µM]

CC(C)COC(=O)C(C)C
inactive: Potency [2] | Potency [10] | Potency [3] | Potency [4] | Potency [5] | outcome [6] | outcome [7] | Potency [8] | outcome [9]

CC1=CC(=O)CCC1
inactive: Potency [2] | Potency [10] | Potency [3] | Potency [4] | Potency [5] | outcome [6] | outcome [7] | outcome [9]

COC(=O)c1ccc(C(=O)OC)c(C(=O)OC)c1
inactive: Potency [2] | Potency [10] | Potency [3] | Potency [4] | Potency [5] | outcome [6] | outcome [7] | Potency [8] | outcome [9]

Nc1cc(N)cc(C(=O)O)c1
inactive: Potency [2] | Potency [10] | Potency [3] | Potency [4] | Potency [5] | outcome [6] | outcome [7] | Potency [8] | outcome [9]

COc1ccc(COC=O)cc1
inactive: Potency [2] | Potency [10] | Potency [3] | Potency [4] | Potency [5] | outcome [6] | outcome [7] | Potency [8] | outcome [9]

c1cc(CN2CCCCC2)cc(OCCCNc2nc3ccccc3s2)c1
inactive: Potency [2] | Potency [10] | Potency [3] | Potency [4] | outcome [6] | outcome [7] | Potency [8]

CC1=CCC2C(C1)C2(C)C (stereo not given)
active: Potency [5] 48.6 µM
inactive: Potency [2] | Potency [10] | Potency [3] | Potency [4] | outcome [6] | outcome [7] | Potency [8]
